# Bead autofluor = flagged as autofluorescent in microsphere protease counterscreen. 360,000 tested, 3.1% active. fluorescence intensity (concentration not given with the values). compound autofluorescence counterscreen, microsphere flow cytometry; active compounds read high. AID 624483; in the data active = fluorescence intensity above about 16000; inconclusive = no clear call, values can overlap the other calls
# MazF activator = activators of E. coli MazEF toxin-antitoxin RNase. P0AE70. FAM/BHQ RNA-DNA oligo cleavage fluorescence, 5 h. activation, % at 20 µM. 350,000 tested, 0.32% active; in the data active = activation above about 50%
# Target sequence (P0AE70 whole entry, looked up): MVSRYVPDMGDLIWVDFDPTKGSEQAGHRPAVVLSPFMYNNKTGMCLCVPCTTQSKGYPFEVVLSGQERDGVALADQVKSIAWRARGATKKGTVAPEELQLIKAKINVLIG
# BoNT F protease = inhibitors of Botulinum neurotoxin F light chain protease. Multiplex microsphere protease cleavage assay, flow cytometry. inhibition, % at 10 µM. 360,000 tested, 0.22% active. AID 588497; in the data active = inhibition above about 35%, passing the limit was not always enough; inconclusive = no clear call, values can overlap the other calls
# SSB-PriA inh = K. pneumoniae PriA-SSBct interaction inhibition | AID 1272365 | inhibition, % at 33 µM | AlphaScreen SSBct-PriA binding, biotinylated peptide | 430,000 tested, 0.6% active; in the data active = inhibition mostly above about 37%, no sharp cut-off; inactive = mostly below about 20%
# BoNT-A LC inh2 = blocks Botulinum neurotoxin A light chain protease. AID 588499. inhibition, % at 10 µM. 360,000 tested, 0.17% active. multiplex microsphere protease substrate cleavage, flow cytometry
# Anthrax LF prot = blocks Bacillus anthracis lethal factor protease | P15917 | multiplex microsphere protease cleavage assay, LF | inhibition, % at 10 µM | 360,000 tested, 0.12% active | AID 588501
# BoNTA LC inh 1 = BoNT/A light chain protease inhibition; shares compounds with BoNT F protease; inhibition, % at 10 µM; 720 tested, 3% active; multiplex microsphere protease assay, flow cytometry; in the data active = inhibition above about 32%
# BoNTF LC inh 1 = blocks botulinum neurotoxin F light chain protease. shares compounds with BoNT F protease. multiplex microsphere protease cleavage assay, flow cytometry. inhibition, % at 10 µM. 720 tested, under 10 active; call rule not given here
# LF protease CP1 = blocks anthrax lethal factor protease; shares compounds with BoNT F protease; multiplex microsphere protease cleavage assay, LF; inhibition, % at 10 µM; 720 tested, under 10 active; AID 602142; call rule not given here
# A number is an active result; . = inactive; ? = inconclusive; / = not tested or not shown. The list is not random: actives were taken first. Their share in the collection is about 3.3%. Rule as the data show it, unless noted: active = inhibition above about 30%; inconclusive = no clear call, values can overlap the other calls; inactive = below that.
SMILES,Bead autofluor,MazF activator,BoNT F protease,SSB-PriA inh,BoNT-A LC inh2,Anthrax LF prot,BoNTA LC inh 1,BoNTF LC inh 1,LF protease CP1
COc1ccccc1N1CCN(CCNS(=O)(=O)c2ccc3c(c2)OCCO3)CC1,/,/,/,.,/,/,/,/,/
O=C(CN(C(=O)CNS(=O)(=O)c1ccc(F)cc1)c1ccccc1F)NCc1ccco1,.,.,34.9,.,.,.,.,.,.
COc1ccc(C(CNC(=O)c2cccc(S(=O)(=O)Nc3ccccc3OC)c2)N2CCCC2)cc1 (centres undefined),.,.,36.9,.,.,.,.,.,.
COc1cccc(C2=CC(c3ccc(OC)c(OC)c3OC)n3nnnc3N2)c1 (centres undefined),.,.,.,.,.,.,/,/,/
Cn1nc(C2CCN(C(=O)c3cc(-c4ccco4)on3)CC2)n(C2CC2)c1=O,/,/,/,.,/,/,/,/,/
Cn1cccc1CN(Cc1cccs1)C(=O)c1cnccn1,/,/,/,.,/,/,/,/,/
O=C(Cn1ccn(-c2ccc3c(c2)OCCO3)c(=O)c1=O)NCc1ccccc1,/,/,/,.,/,/,/,/,/
CC(=O)N1CCc2ccc(NC(=O)c3ccco3)cc21,/,/,/,.,/,/,/,/,/
COc1ccc(NC(=O)Cc2ccc(Cl)cc2)cc1N1CCCCC1=O,/,/,/,.,/,/,/,/,/
Cc1nn(-c2nnc(NC3CCCCC3)nn2)c(C)c1Br,.,.,.,.,34.7,.,.,.,.
CC(=NO)C1CC(CC(=O)O)C1(C)C (centres undefined),/,/,/,.,/,/,/,/,/
COc1ccc(OCC(=O)Nc2ccc(S(=O)(=O)N(C)c3ccccc3)cc2)cc1,.,.,.,.,.,.,/,/,/
Cc1ccc(-c2nc3cc(Br)cnc3nc2-c2ccc(C)cc2)cc1,.,.,.,.,45.7,.,.,.,.
COc1ccccc1C(=O)NCCn1ccc2ccccc21,.,.,35.6,.,95.9,58.6,.,.,.
O=C(O)C1C2CCCCC2=C2CCCCC2C1C(=O)Nc1nccs1 (centres undefined),.,.,.,.,.,.,/,/,/
CCN1CCN(S(=O)(=O)c2cccc([N+](=O)[O-])c2)CC1,.,.,.,.,.,.,/,/,/
Cc1noc(C)c1CCC(=O)NCC#CCOc1cccc(C(F)(F)F)c1,/,/,/,.,/,/,/,/,/
COc1ccc(-c2nnc(SCC(=O)Nc3ccc(C(=O)O)cc3)n2-c2ccc(Cl)cc2)cc1,.,.,.,.,.,.,.,.,.
O=C(O)c1ccc(NS(=O)(=O)c2cccc(C(=O)Nc3cccc(C(=O)O)c3)c2)cc1,.,.,.,.,.,.,.,.,.
CCOC(=O)CCCCC(=O)c1[nH]c(=O)[nH]c1Cn1cnc2ccccc21,.,.,.,.,.,.,.,.,.
OC(CSc1ccccc1Cl)CN1CCN(c2ccccc2F)CC1 (centres undefined),.,.,.,.,.,.,/,/,/
c1n[nH]c(SCCCCSc2ncn[nH]2)n1,/,.,/,.,/,/,/,/,/
CCSc1ccccc1C(=O)N1CC(c2nc(-c3ccc[nH]c3=O)no2)C1,/,/,/,.,/,/,/,/,/
Cc1ccc(NC(=O)NC2CCCCCCC2)cc1C,.,.,.,.,.,.,/,/,/
O=C(CC(=O)Nc1ccccc1F)Nc1ccccc1F,.,.,.,.,.,41.5,.,.,.
SMILES,Bead autofluor,MazF activator,BoNT F protease,SSB-PriA inh,BoNT-A LC inh2,Anthrax LF prot,BoNTA LC inh 1,BoNTF LC inh 1,LF protease CP1
CCCCC(=O)Nc1nc(-c2cc3cc(OC)ccc3o2)cs1,/,/,/,.,/,/,/,/,/
O=C(Cc1cccc2ccccc12)N/N=C/c1ccc(Sc2cccc3cccnc23)o1,/,/,/,.,/,/,/,/,/
Cc1ccc(NC(=S)NNC(=O)c2c(Cl)c(C)nn2C)cc1,.,.,.,.,.,.,/,/,/
CCN(CC)C(=O)CSc1nc(Cc2ccccc2)nc2ccccc12,.,.,?,.,.,39.8,.,.,.
COc1ccc(S(=O)(=O)NC(C)C(=O)N2CCCC2)cc1Cl (centres undefined),.,.,?,.,.,30.9,.,.,.
Cc1nn(Cc2ccc([N+](=O)[O-])cc2)c(=O)n1N(C)c1ncc(C(F)(F)F)cc1Cl,.,.,38.4,.,.,.,.,.,.
CN1CCN(c2nc(C(N)=O)cc(-c3ccccc3)n2)CC1,.,.,36.0,.,.,.,.,.,.
N#Cc1c(-c2ccncc2)c2c([nH]c1=S)CCCC2,.,.,.,.,.,.,/,/,/
Brc1cccc(OCCCCN2CCCCC2)c1,.,.,35.2,.,.,.,.,.,.

# High-throughput results from PubChem.
